Bioassay records as filed in PubChem BioAssay.
HP1b chromo inh: blocks HP1-beta chromodomain binding to methylated histone tails. actives 0.56% (n = 390,000). Potency, µM (highest dose often 114 µM), without a hit: at the highest dose activity change, negative = inhibition, actives largely listed as inhibitors. AlphaScreen HP1-beta / biotin-H3K9me3 peptide binding; note: potency is the fitted concentration of half-maximal effect; nearly all actives have a fitted effect of over 70% in size
Target sequence (P83916 whole entry, looked up): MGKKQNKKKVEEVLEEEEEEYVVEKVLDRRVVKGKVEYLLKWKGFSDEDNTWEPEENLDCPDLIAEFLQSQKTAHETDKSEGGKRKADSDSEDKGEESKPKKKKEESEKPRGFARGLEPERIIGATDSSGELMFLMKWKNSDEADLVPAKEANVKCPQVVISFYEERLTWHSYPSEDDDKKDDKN
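AlphaScreen: HP1-beta (50 nM) preformed 30 min with biotin-H3(1-18)K9me3 peptide (50 nM) in PBS pH 7.4, 0.01% Tween-20. Compound added for 30 min at RT, then streptavidin donor/nickel chelate acceptor beads (10 ug/mL) for 30 min.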
BAZ2B block: blocks human BAZ2B | Q9UIF8 | Potency, µM (doses to about 114 µM), without a hit: at the top dose activity change, negative = inhibition, usual class: inhibitors | AlphaScreen BAZ2B-H3K14Ac peptide displacement | actives 4.4% (n = 360,000) | AID 504333; note: potency is the fitted concentration of half-maximal effect; % is set by controls: 0 for no effect and ±100 for the full control effect; nearly all actives have a fitted effect of over 60% in size
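AlphaScreen displacement of biotin-H3(5-23)K14Ac peptide (50 nM final) from BAZ2B (50 nM final) in PBS pH 7.4, 0.01% Tween-20; complex preformed 30 min RT, then compounds (top 110 uM) 30 min RT, beads 20 min dark.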
JMJD2A Tudor: inhibitors of human JMJD2A Tudor domain. actives 4.4% (n = 390,000). Potency, µM (series often up to 114 µM), for the others: at the highest dose activity change, negative = inhibition, usual class: inhibitors. AID 504339. AlphaScreen JMJD2A-Tudor / H3K4me3 peptide binding; note: potency is the fitted concentration of half-maximal effect; % is set by controls: 0 for no effect and ±100 for the full control effect; nearly all actives have a fitted effect of over 50% in size
TDP1 block: inhibitors of human tyrosyl-DNA phosphodiesterase TDP1 | Potency, µM (top dose mostly 130 µM), without a hit: at the top dose activity change, negative = inhibition, most hits filed as inhibitors | recombinant TDP1, AlphaScreen DNA substrate cleavage | actives 0.28% (n = 350,000) | Q9NUW8 | AID 485290; note: potency is the fitted concentration of half-maximal effect; % is set by controls: 0 for no effect and ±100 for the full control effect; nearly all actives have a fitted effect of over 40% in size
Target sequence (Q9NUW8 whole entry, looked up): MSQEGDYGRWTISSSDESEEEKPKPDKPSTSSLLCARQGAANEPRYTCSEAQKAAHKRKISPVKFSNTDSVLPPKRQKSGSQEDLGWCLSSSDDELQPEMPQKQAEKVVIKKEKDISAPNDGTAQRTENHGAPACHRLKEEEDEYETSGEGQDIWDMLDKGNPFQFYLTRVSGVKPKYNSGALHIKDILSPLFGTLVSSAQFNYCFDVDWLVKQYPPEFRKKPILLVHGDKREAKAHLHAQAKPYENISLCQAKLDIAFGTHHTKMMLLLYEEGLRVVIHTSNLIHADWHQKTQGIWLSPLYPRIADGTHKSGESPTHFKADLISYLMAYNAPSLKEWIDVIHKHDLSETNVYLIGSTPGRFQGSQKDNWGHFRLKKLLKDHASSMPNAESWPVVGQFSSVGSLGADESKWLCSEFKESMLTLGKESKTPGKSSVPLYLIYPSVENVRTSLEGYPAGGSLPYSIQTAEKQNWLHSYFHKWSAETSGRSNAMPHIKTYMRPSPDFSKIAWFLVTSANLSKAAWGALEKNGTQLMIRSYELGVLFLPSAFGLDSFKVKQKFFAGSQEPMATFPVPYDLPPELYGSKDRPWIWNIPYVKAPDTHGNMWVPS
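Steps: enzyme plus compound, 15 min RT; add biotin/phosphotyrosine-FITC oligonucleotide (15 nM final), react 5 min; add donor/acceptor beads (10 ug/ml final), 10 min; read AlphaScreen. Tdp1 at 1 nM final.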
Six1-Eya2 blk: inhibitors of human Six1/Eya2 interaction; Q15475+O00167; AlphaScreen GST-Six1/His-Eya2 binding, biochemical; hits give low values; activity change, % (concentration not given with the values); actives 0.56% (n = 360,000); in the data active = activity change below about -65%; inconclusive = mostly about -30% to -63%; note: % is set by controls: 0 for no effect and ±100 for the full control effect
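AlphaScreen luminescence read after one hour at 37 °C in darkness. Pin-transferred compounds met GST-Six1 and His-Eya2 protein (5X stock 250 nM/500 nM) plus glutathione donor and Ni-chelate acceptor beads (5X, 50 ug/mL).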
CtBP-E1A inh: inhibitors of CtBP/E1A interaction. AlphaScreen GST-E1A/His-CtBP binding, 1536-well; hits give low values. activity change, % (test concentration not listed). actives 0.49% (n = 340,000). AID 651724; in the data active = activity change below about -65%; inconclusive = mostly about -30% to -63%; note: % is set by controls: 0 for no effect and ±100 for the full control effect
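GST-E1A and His-tagged CtBP (125 nM each as 5X stock) were preincubated with pin-transferred compound for 2 h at 37 °C in the dark, then glutathione donor and nickel acceptor beads were added for 1 h before AlphaScreen reading.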
Numbers without * were called inactive; ? = inconclusive; · = no result shown; [ ] = remark or other dose. Sampled rows, rich in hits. Any-hit rate of the full collection: about 5.3%. Unless noted, calls come from the whole dose curve; as a rule, active = well fitted inhibition curve with a large enough effect; inconclusive = small, poorly fitted or top-dose-only effect; inactive = no such curve, though single readings can be large or run the other way.

SMILES | HP1b chromo inh | BAZ2B block | JMJD2A Tudor | TDP1 block | Six1-Eya2 blk | CtBP-E1A inh
NC(=O)CSc1nc2cc3c(cc2c(=O)n1CCCCCC(=O)NCc1ccc2c(c1)OCO2)OCO3 | 4.6% | -0.1% | -11.0% | 5.4% | · | ·
COc1ccc2[nH]cc(CCNC(=O)Nc3cc(C)cc(C)c3)c2c1 | 2.3% | -30.7% | ? | 7.6% | · | ·
Cc1ccc(CCNC(=O)Cn2nc(-c3ccc(C)cc3)ccc2=O)cc1 | 1.7% | -9.0% | -26.3% | 5.2% | · | ·
O=C(CN1CCCC1)Nc1ccc2c(c1)CCC2 | -4.4% | 50.1µM* | 3.16µM* | 0.0% | -17.0 | 5.6
CC(=O)Nc1ccc(S(=O)(=O)NNC(=O)C(=O)NNc2ccccn2)cc1 | 94.7% | ? | ? | 7.6% | ? | ·
COc1cccc(/C=N\NC(=O)Cn2nnc3ccccc32)c1O | 41.9% | -10.3% | -19.6% | -2.5% | -92.8* | -93.2*
O=C(COC(=O)c1cccc2c1C(=O)c1ccccc1C2=O)NC1CCCCC1 | ? | 39.8µM* | 39.8µM* | 7.9% | ? | ?
Oc1c(CN2CCOCC2)cc(CN2CCOCC2)c(O)c1CN1CCOCC1 | 8.91µM* | · | 7.94µM* | · | 2.6 | 2.1
COc1cccc(/C=N/Nc2nn3cnnc3c3ccccc23)c1 | 21.7% | -2.6% | -10.3% | -5.1% | -71.2* | -78.9*
COc1ccc(Oc2nc(-c3ccncc3)nc3ccccc23)cc1 | 18.1% | 2.4% | -11.5% | 5.1% | 1.5 | 2.0
COc1ccc(NC(=O)Nc2ccc(Cc3ccncc3)cc2)c(OC)c1 | ? | 50.1µM* | ? | 5.4% | -18.1 | 5.3
COc1cccc(CNCc2cccc(OC)c2O)c1O | 9.1% | · | -15.3% | · | 6.8 | -19.7
C#CCOCCOCCOCCNc1nc(N2CCN(C(=O)CCCCCCCCCCNC(=O)[C@H](CCCCN)n3cc(C)nn3)CC2)nc(N2CCN(C(=O)CCCCCCCCCCNC(=O)[C@@H]([C@H](C)CC)n3cc(CCCCCN)nn3)CC2)n1 | · | 56.2µM* | · | 15.6% | · | ·
O=C1C=C(O)c2c(O)cc(O)c(O)c2C1=O | ? | · | 1.58µM* | · | ? | ?
CC(CN1CCC(O)CC1)c1ccccc1 (stereo unspecified) | ? | ? | 2.82µM* | · | 2.1 | -9.1
Cc1cccc(NC(=O)CSc2nc3ccc(NC(=O)COc4ccc(Cl)cc4)cc3s2)c1 | 26.0% | -13.9% | -16.2% | -0.5% | · | ·
COc1ccc(CNC(=O)CCc2c(C)nn(-c3ccc(N4CCOCC4)nn3)c2C)c(OC)c1 | -3.6% | -14.5% | -10.7% | 7.1% | · | ·
COc1ccc(OC)c(NC(=O)C(C)n2nc(C)c3c(C)n(-c4ccccc4)nc3c2=O)c1 (stereo unspecified) | 21.8% | -23.6% | -16.2% | 0.0% | · | ·
CCOc1ccc(C(=O)c2cn(CC(=O)Nc3ccc(F)cc3)c3cc4c(cc3c2=O)OCO4)cc1 | 24.6% | -19.7% | -16.6% | -1.3% | · | ·
CCS(=O)(=O)N1CCN(S(=O)(=O)c2ccc3ccccc3c2)CC1 | 50.8% | -3.7% | -8.9% | · | 9.2 | 5.3
Cc1nn(C)c(C)c1NC(=O)COc1ccc(Cl)cc1 | 66.0% | -4.3% | -14.5% | 0.9% | 22.8 | ·
Cc1ccc(-c2cc(C(=O)NCc3ccco3)c3ccccc3n2)o1 | -22.2% | 50.1µM* | 50.1µM* | · | -29.1 | -9.0
COc1ccc(Nc2ccc(OC)cc2)cc1 | 39.8µM* | 20µM* | 50.1µM* | 8.3% | ? | ?
COc1ccccc1-n1c(C)cc(/C=C2\C(=N)N3N=C(CC(=O)N4CCOCC4)SC3=NC2=O)c1C | 50.7% | 50.1µM* | 10.1% | 8.2% | -6.4 | ·
Cn1cc(Cl)c(-c2n[nH]c(=S)n2-c2ccccc2)n1 | 36.0% | -1.3% | 6.31µM* | 6.3% | -4.3 | -0.8
SMILES | HP1b chromo inh | BAZ2B block | JMJD2A Tudor | TDP1 block | Six1-Eya2 blk | CtBP-E1A inh
CCOc1ccc(Br)cc1CNCCSc1nnnn1-c1ccccc1 | 90.6% | 6.0% | -0.7% | 1.6% | · | ·
N#CC(C#N)=c1ccc2c(c1)NC1(CCCCC1)N=2 | 31.6µM* | 12.6µM* | 22.4µM* | 10.2% | ? | ?
COc1cccc(-c2nn(C)c3sc(C(=O)NCc4ccc(C)o4)cc23)c1 | -34.5% | ? | 50.1µM* | -4.3% | ? | ?
[O-]/C(=C(\C(=S)Nc1cccc2ccccc12)[n+]1ccccc1)c1ccc(Cl)s1 | ? | 35.5µM* | ? | -1.8% | -21.4 | 13.4
CCOc1ccc(-c2nc(Cn3c(=O)cc(-c4ccccc4)c4c(C)nn(C)c43)c(C)o2)cc1 | 10.6% | -1.4% | -11.0% | 7.1% | · | ·
Cc1[nH]c2ccc(C(=O)OC(C)C(=O)N(C)C3CCCCC3)cc2c1C (stereo unspecified) | ? | 56.2µM* | ? | 1.3% | -16.1 | -26.7
N#CC(C#N)=C1NC2(CCCCC2)Cc2ccccc21 | 15.7% | -15.5% | -15.9% | · | -1.3 | ·
COCCn1c(-c2ccc(OC)cc2)c(-c2ccc(OC)cc2)oc1=O | -12.1% | 35.5µM* | -14.4% | · | -4.5 | 2.1
O=C(c1ccc2c3c(cccc13)CC2)C1CCCN(Cc2cccnc2)C1 (stereo unspecified) | -2.8%[57 µM] | 44.7µM* | ? | 7.2% | 4.5 | -9.2
Cc1cc(C)c2nc3sc(=Cc4ccc(-c5ccccc5C(=O)O)o4)c(=O)n3c2c1 | · | · | · | · | -29.3 | -5.2
COc1ccccc1CNC(=O)C1CCCN(c2nc3ccccc3n3cccc23)C1 (stereo unspecified) | 36.8% | -13.3% | -18.4% | -7.8% | · | ·
COc1ccccc1N1CCN(CC(=O)Nc2ccc(CN3CCCCC3)cc2)CC1 | ? | 50.1µM* | 3.98µM* | -1.0% | -1.4 | -5.6
C#CCOCCOCCOCCNc1nc(N2CCN(C(=O)C([C@@H](C)CC)n3cc(C(N)COC(=O)C(F)(F)F)nn3)CC2)nc(N2CCN(C(=O)[C@H](Cc3cc4ccccc4[nH]3)n3cc(C(N)CO)nn3)CC2)n1 (stereo partly specified) | 28.6% | · | 50.1µM* | · | ? | -28.9
COC1OC(CO)C(OC2OC(C(=O)O)C(OC3OC(COS(=O)(=O)O)C(OC4OC(C(=O)O)C(OC5OC(CO)C(OC6OC(C(=O)O)C(OC7OC(COS(=O)(=O)O)C(OC8OC(C(=O)O)=C[C@H](O)C8OS(=O)(=O)O)C(O)C7NC(C)=O)[C@@H](O)C6O)C(O)C5NC(C)=O)[C@@H](O)C4O)C(O)C3NC(C)=O)[C@@H](O)C2O)C(O)C1NC(C)=O (stereo partly specified) | · | · | · | -6.9%[56.1 µM] | · | ·
CCC1(c2ccccc2)NC(=O)N(CC(=O)Nc2ccc(N3CCCC3)cc2C)C1=O (stereo unspecified) | ? | 44.7µM* | 44.7µM* | · | -17.0 | -14.8
CCOc1cc(/C=C2\SC(=S)N(NS(=O)(=O)c3ccc(C)cc3)C2=O)ccc1O | -14.3% | · | ? | · | -8.8 | ·
Cc1ccc(N=Cc2cccc(O)c2O)c(C)c1 | 15.8µM* | -31.8% | 35.5µM* | 11.7% | · | ·
Nc1ccc(Br)c2c1C(=O)c1ccccc1C2=O | ? | 10µM* | ? | 10.3% | ? | -75.2*
CCCCNCCOCCOc1ccc(Cl)cc1Br | -14.3% | 79.4µM* | 4.47µM* | -7.1% | 3.6 | 8.4
